Test results as given in PubChem BioAssay (NCATS).
Values joined by “and” are separate entries in the source; they are usually repeats but may differ in a detail not shown here. Equal entries are not always repeated. Records with an inconclusive call do not appear. Entries that show only a call come without a potency. Values without a mark were called inactive. Active and inactive are the calls of the source. Calls come from the whole dose curve; as a rule, active = well fitted curve in the direction sought with a large enough effect; inconclusive = small, poorly fitted or top-dose-only effect, or another doubt; inactive = no such curve, though single readings can be large; an effect the other way counts as inactive or inconclusive.

Tests used:
[1] = molecular target: Cellular tumor antigen p53 (Homo sapiens) (UniProt P04637); assay: Primary qHTS for small molecule compounds that upregulate eGFP-tagged delta133p53alpha (in N-terminal) cells. (AID 2060322); details: NCI-H358 eGFP-delta133p53alpha fluorescence, 24 h; activation: stronger effect = higher value; note: nearly all actives have a fitted effect of over 75% in size
Cellular tumor antigen p53 (Homo sapiens), sequence (P04637 whole entry, looked up): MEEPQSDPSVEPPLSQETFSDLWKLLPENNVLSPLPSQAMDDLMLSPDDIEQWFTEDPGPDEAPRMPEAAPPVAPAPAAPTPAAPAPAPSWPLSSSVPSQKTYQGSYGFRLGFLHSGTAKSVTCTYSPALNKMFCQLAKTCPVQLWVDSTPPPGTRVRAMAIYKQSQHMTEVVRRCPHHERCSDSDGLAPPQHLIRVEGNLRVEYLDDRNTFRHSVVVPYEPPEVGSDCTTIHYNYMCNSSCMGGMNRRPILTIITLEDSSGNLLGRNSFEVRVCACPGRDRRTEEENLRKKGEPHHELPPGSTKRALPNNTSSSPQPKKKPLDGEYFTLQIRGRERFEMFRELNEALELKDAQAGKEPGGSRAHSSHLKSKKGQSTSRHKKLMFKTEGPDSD
In short: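 NCI-H358 cells pre-induced 24 h with 10 ng/ml doxycycline to express N-terminal eGFP-delta133p53alpha, then dosed 24 h at 37C without doxycycline; fixed, Hoechst-stained, GFP intensity by laser scanning cytometry, normalized to DMSO (0%) and 57.5 uM 5-azacytidine (100%).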

[2] = BET inhibitor-based combinations targeting novel dependencies in MECOM-rearranged (r) AML: SET-2 cell line (AID 2202231); details: SET-2 AML cells viability, CellTiter-Glo luminescence, 48 h; viability: stronger effect = lower value, concentration not given here; note: nearly all actives have a fitted effect of over 35% in size
In short: (§1)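 AML cell lines seeded at 500 cells/well, treated with 11-point dose curves for 48 h. Viability by CellTiter-Glo luminescence, normalised to DMSO and empty wells; activity expressed as AUC and per-cell-line Z-transformed AUC.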

[3] = BET inhibitor-based combinations targeting novel dependencies in MECOM-rearranged (r) AML: OCI-AML3 cell line (AID 2202232); details: CellTiter-Glo luminescence, 48 h; Potency: OCI-AML3 viability; series mostly up to 46 µM; note: nearly all actives have a fitted effect of over 35% in size
In short: as §1

[4] = BET inhibitor-based combinations targeting novel dependencies in MECOM-rearranged (r) AML: MV-4-11 cell line (AID 2202233); details: MV-4-11 AML viability, CellTiter-Glo luminescence, 48 h; series mostly up to 46 µM; note: nearly all actives have a fitted effect of over 45% in size
In short: (§2)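 Cells at 500/well were exposed for 48 hr to MIPE v5.0 drugs as 11-point dose curves. Viability was read by CellTiter-Glo luminescence and normalized to DMSO and empty-well controls. Activity was expressed as AUC and per-cell-line Z-AUC.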

[5] = BET inhibitor-based combinations targeting novel dependencies in MECOM-rearranged (r) AML: HNT-34 cell line (AID 2202234); details: HNT-34 AML viability, CellTiter-Glo luminescence, 48 h; series mostly up to 46 µM; note: nearly all actives have a fitted effect of over 35% in size
In short: as §2

[6] = BET inhibitor-based combinations targeting novel dependencies in MECOM-rearranged (r) AML: UCSD-AML1 cell line (AID 2202235); details: UCSD-AML1 AML cells viability, CellTiter-Glo, 48 h; series mostly up to 46 µM; note: nearly all actives have a fitted effect of over 40% in size
In short: as §2

[7] = BET inhibitor-based combinations targeting novel dependencies in MECOM-rearranged (r) AML: AML-191 cell line (AID 2202236; note: nearly all actives have a fitted effect of over 35% in size); details: AML-191 viability, CellTiter-Glo luminescence, 48 h; series mostly up to 46 µM
In short: as §1

[8] = BET inhibitor-based combinations targeting novel dependencies in MECOM-rearranged (r) AML: AML-194 cell line (AID 2202237; note: nearly all actives have a fitted effect of over 40% in size); details: AML-194 (MECOM-r AML) viability, CellTiter-Glo, 48 h; series mostly up to 46 µM
In short: as §1
Potency is the fitted concentration of half-maximal effect.

Compound | activation [1] | viability [2] | Potency [3] | Potency [4] | Potency [5] | Potency [6] | Potency [7] | Potency [8] | Potency [1] | Potency [2]
c1cc(CN2CCCNCCNCCCNCC2)ccc1CN1CCCNCCNCCCNCC1 | 39.7% | 87.5% | inactive | inactive | inactive | inactive | inactive | inactive | – | –
O=C(O)C(=O)Nc1cccc(-c2nn[nH]n2)c1 | -3.95% | 121% | inactive | inactive | inactive | inactive | inactive | inactive | – | –
O=C(O)C(O)Cc1ccc(O)c(O)c1 (stereo unspecified) | -12.6% | 99.8% | inactive | inactive | inactive | inactive | inactive | inactive | – | –
C[C@H](NC(=O)Cc1cc(F)cc(F)c1)C(=O)N[C@H](C(=O)OC(C)(C)C)c1ccccc1 | 11.5% | 118% | inactive | inactive | inactive | inactive | inactive | inactive | – | –
O=C(NC1CCNCC1)c1[nH]ncc1NC(=O)c1c(Cl)cccc1Cl | – | – | 1.05 µM (active) | 0.662 µM (active) | 1.05 µM (active) | 1.32 µM (active) | 2.09 µM (active) | 2.63 µM (active) | 0.685 µM (active) | 11.8 µM (active)
O=NN(CCCl)C(=O)NC1CCCCC1 | -3.35% and 3.74% | 112% | inactive | inactive | inactive | inactive | inactive | inactive | – | –
Oc1c(Cl)cc(Cl)c2cccnc12 | 16.4% and -7.96% | – | 16.6 µM (active) | 11.8 µM (active) | 4.17 µM (active) | 5.25 µM (active) | 8.33 µM (active) | 8.33 µM (active) | – | 8.33 µM (active)
